Source: PubChem BioAssay (Tox21)
Active and inactive are the calls of the source. Entries that show only a call come without a potency. Calls follow the shape of the dose curve; as a rule, active = well fitted activation curve with a large enough effect in the repeat runs; inconclusive = weak or mixed curves; inactive = flat fitted curve, though single readings scatter.

Assay: A CellTox Green Cytotoxicity Assay to monitor cytotoxicity in HEK293 cells - 0 hour (AID 1224869); also: nearly all actives have a fitted effect of over 50% in size
Conditions: CellTox Green fluorescence; series mostly up to 76.8 µM; cytotoxicity: at the top concentration
Summary of the method: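 Tox21 screen in HEK293: membrane-impermeant cyanine dye fluoresces on binding dead-cell DNA; compound pinned 5 h post-seeding, plates held at 37 C, signal read repeatedly through 40 h.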

Compound	Potency	cytotoxicity
C=CCN=C=S	inactive	–
COc1nc(NC(C)C)nc(NC(C)C)n1	inactive	–
ClC(Cl)c1ccccc1	inactive	–
O=P1(NCCCl)OCCCN1CCCl (stereo not given)	inactive	–
CN(C)C(=O)Nc1cccc(C(F)(F)F)c1	inactive	–
COC(C)(C)CCCC(C)C/C=C/C(C)=C/C(=O)OC(C)C (stereo not given)	inactive	–
Cc1cc(O)ccc1Cl	inactive	–
O=C(O)Cc1ccccc1	inactive	–
OC[C@@H](O)[C@H]1O[C@@H]2O[C@H](C(Cl)(Cl)Cl)O[C@@H]2[C@H]1O	inactive	–
CNC(=O)O/N=C(\SC)C(=O)N(C)C	inactive	–
CCOc1ccc(N)cc1	inactive	–
CN(C)NC(=O)CCC(=O)O	inactive	–
Sc1ccccc1	inactive	–
Cc1ccc(N)cc1	inactive	–
CNC(=O)Oc1cccc2ccccc12	inactive	–
Cc1ccc(O)c(C)c1	inactive	–
OCC(O)CCl (stereo not given)	inactive	–
Nc1cc(Cl)cc(Cl)c1	inactive	–
N#Cc1ccccn1	inactive	–
COC(=O)Nc1cccc(OC(=O)Nc2cccc(C)c2)c1	inactive	–
CC(=O)/C=C/c1ccccc1	inactive	–
CC[N+](=O)[O-]	inactive	–
COS(=O)(=O)OC	–	-5.16% (inactive)
C=C(C)C(=O)OCC(CC)CCCC (stereo not given)	–	0.0429% (inactive)
OCCCCO	inactive	–
OCc1ccco1	inactive	–
CC(C)CCCCCCOC(=O)c1ccccc1C(=O)OCCCCCCC(C)C	inactive	–
CN(C)C(=O)Cl	inactive	–
CCCOC(=O)c1ccccc1C(=O)OCCC	inactive	–
CCNc1nc(Cl)nc(NC(C)C)n1	inactive	–
